# RAM network inh: yeast RAM network inhibition. S. cerevisiae dse1pr::URA3 reporter, 5-FOA growth OD615, 2 d; analog-sensitive cbk1-as2 kinase mutant strain. inhibition, % at 50 µM. 190,000 tested, 1.8% active;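 active means inhibition above a set limit, 3 SD over mean compound inhibition, cut at about 8.4% in these data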;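 further: inhibition rescues growth on 5-FOA so higher OD means more RAM inhibition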
# CHOP inhibitor: CHOP inhibition in unfolded protein response; 220,000 tested, 3.8% active; AID 2732; CHO-K1 CHOP-promoter luciferase, tunicamycin-induced, 15-18 h; inhibition, % at 10 µM;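 active means compounds that reduced the stress-induced luciferase reporter signal by more than about 70% of percent inhibition, limit read from the data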
# WT yeast gro inh: growth inhibition of WT yeast, mitochondrial fusion screen; mitochondrial fusion phenotypic screen, WT strain; inhibition, % at 10 µM; 190,000 tested, 2.1% active; in the data active means inhibition above about 58%; tested in S. cerevisiae
# L major viab: reduces viability of Leishmania major promastigotes; inhibition, % at 10 µM; resazurin fluorescence viability; AID 1063; 200,000 tested, 9% active; in the data active means inhibition above about 50%;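 further: promastigotes grown with compound for 44 hours at 28 °C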
# Hits are given with their value; - = inactive; . = not tested or not shown; ! = not confirmed by another sample. Rows were chosen to be rich in hits. Some 13% of all compounds tested hit in one or more screens of this group.
SMILES,RAM network inh,CHOP inhibitor,WT yeast gro inh,L major viab
Cc1ccc(Cn2ccc(O)c(Cc3ccccc3)c2=O)cc1,-,-,-,-
C(#Cc1ccccc1)C[N+]1(CC#Cc2cccc3ccccc23)CCOCC1,-,-,-,100
CC(=O)Nc1cccc(NC(=O)C(=O)c2cn(CC(=O)N3CCCCC3)c3ccccc23)c1,-,-,-,-
O=c1c2sccc2nc(SCc2cc(=O)n3cc(Br)ccc3n2)n1Cc1ccccn1,-,-,-,55
COc1ccc(N(CC(=O)NCCC2=CCCCC2)S(=O)(=O)c2ccccc2)cc1OC,-,-,-,73
O=C(NCCc1c[nH]c2ccccc12)C1CCN(c2nnc(N3CCCC3=O)s2)CC1,-,-,-,84
Cc1ccc(NC(=O)c2cc(=O)n(Cc3ccccc3)c(=O)[nH]2)cc1C,-,-,-,-
COC(=O)c1ccc(NC(=S)NCCCn2ccnc2)cc1,-,-,-,-
O=C(NCC(c1ccco1)N1CCN(c2ccc(F)cc2)CC1)OCc1ccccc1 (stereo unspecified),-,-,-,-
CCc1nc2ccccc2c(NC(=O)CN2CC(C)CC(C)C2)c1C (stereo unspecified),-,-,-,-
CC(=O)Nc1cccc(/C(C)=N/NC(=O)c2ccc(CN3CCOCC3)cc2)c1,-,-,-,-
CC(C)Cn1c(-c2csc(C(C)C)c2)n[nH]c1=S,-,-,67,-
O=C(OCC(=O)c1c[nH]c2ccccc12)c1cc2ccccc2cc1O,-,73,-,62
COCCN1Cc2cccc(C(=O)Nc3c(C)cc(C)cc3C)c2C1=O,-,-,-,71.8
Cc1ccccc1CSCC(=O)NCc1ccco1,-,-,-,-
CCOc1cccc2cc(C(=O)NCCC3=CCCCC3)c(=O)oc12,-,-,-,-
Cc1cc(OCCCCCn2ccnc2)cc(C)c1Cl,-,-,-,98.6
CC(C)(C)c1ccc(C(=O)NC(=S)Nc2sc3c(c2C#N)CCC3)cc1,-,-,-,-
O=C(COC(=O)Cc1ccccc1F)Nc1cccc(F)c1,-,-,-,-
Cc1cccc(C)c1Nc1c(-c2ccccn2)nc2ccccn12,-,71,-,100
O=C(Cn1c(NCCCO)nc2ccccc21)c1ccco1,-,-,-,-
CN(C)c1ccc(C(=O)Nc2nc3c(s2)CCCC3)cc1,-,92,-,98
CCn1c2ccccc2c2nnc(SCc3ccccc3)nc21,-,-,58,-
CC(C)CCn1c(O)c(N=NC(=O)Cn2ccc(C(F)(F)F)n2)c2ccccc21,-,-,-,52.1
O=C(/C=C/c1ccc(Br)cc1)Nc1ccc(S(=O)(=O)Nc2ncccn2)cc1,9.8,-,-,52
SMILES,RAM network inh,CHOP inhibitor,WT yeast gro inh,L major viab
CCN1CCN(CCOCCOc2ccccc2-c2ccccc2)CC1,-,-,-,93
Fc1ccccc1COc1ccc(Br)cc1CNCc1ccncc1,-,-,-,100
O=C(Nc1sc2c(c1-c1nc3ccccc3[nH]1)CCCC2)C1CCCC1,-,-,-,87.5
O=C(NC(=S)N1CCc2ccccc21)c1ccccc1Br,-,-,-,-
O=c1cc(-c2ccccc2)nc(SCc2ccccc2F)[nH]1,9.3,-,-,-
O=C(NNc1cccc([N+](=O)[O-])c1)/C(=C\c1cccnc1)NC(=O)c1ccccc1,.,-,.,.
O=C(CCN1CCN(Cc2ccccc2)CC1)Nc1cccc(Cl)c1,-,-,-,89
CCOC(=O)C1=c2/c(=C/c3ccncc3)c(N)c(C(=O)OC)n2C(=O)C(c2ccncc2)S1 (stereo unspecified),-,-,-,56
O=C(COc1ccccc1)Nc1ccc2[nH]c(=O)[nH]c2c1,-,-,-,90
CCOc1ccccc1C1CC(=O)NC(SCC(=O)Nc2nccs2)=C1C#N (stereo unspecified),-,-,-,-
N=c1c2c3c(sc2ncn1Cc1ccco1)CCCCC3,-,-,-,-
Cc1cc(C)n(Cc2ccc(Cl)cc2Cl)c(=O)c1S(=O)(=O)c1ccccc1,8.9,-,-,-
O=C(NC1CCCCC1)c1sc(N2CCOCC2)nc1-c1ccccc1,-,-,-,88
Cc1nc2ccc(S(=O)(=O)NCC(=O)N3CCC(C)CC3)cc2s1,-,-,-,-
CCCCc1oc2ccccc2c1C(=O)c1cc(I)c(OCCN(CC)CC)c(I)c1,.,86!,-,99
Cc1ccc(C(=O)NC(=S)NNS(=O)(=O)c2ccccc2)cc1,-,-,-,-
Cc1ccc(-c2nnc(Nc3ccc(C(=O)N(C)C)cc3)c3ccccc23)cc1S(=O)(=O)NCC1CCCO1 (stereo unspecified),-,-,-,-

# Source: PubChem
